The full data set covers some 7,900 targets. This sample favours those with a hit. About 0.6% of all pairs of compound and target were hits. Unmarked numbers belong to inactive results.
What was measured:
Assay in all cases: log2 fold change, soluble protein after heating vs DMSO (PISA); higher = thermal stabilisation; K562 cells, 10 uM, 30 min; active = over 0.2 and 3.5 SD of the protein, either way, in both replicates (recomputed)
bafetinib = compound: Cc1ccc(NC(=O)c2ccc(CN3CC[C@H](N(C)C)C3)c(C(F)(F)F)c2)cc1Nc1nccc(-c2cncnc2)n1 [bafetinib]
Method in brief: (§1)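 Soluble protein was quantified by TMTpro 16plex LC-MS/MS after channel sums were equalised. It was obtained as the supernatant after 21,000xg for 90 min from pooled aliquots of K562 cells (2×10^6 cells/mL, 10 μM compound, 30 min) heated for 3 min across 48°C-58°C and extracted in PBS with 0.5% NP-40 at 4°C. Thermal stability values are relative to control samples and come from duplicates. They are given as log2 fold changes.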

[1] = compound: Cc1cccc(CC(=O)N2CCc3c2ccc(-c2cn(C)c4ncnc(N)c24)c3F)n1
Method in brief: as §1

nilotinib = compound: Cc1cn(-c2cc(NC(=O)c3ccc(C)c(Nc4nccc(-c5cccnc5)n4)c3)cc(C(F)(F)F)c2)cn1 [nilotinib]
Method in brief: as §1

[2] = compound: Cc1nc(Nc2n[nH]c3c2CN(C(=O)N[C@H](CN(C)C)c2ccccc2)C3(C)C)c2sccc2n1
Method in brief: as §1

dasatinib = compound: Cc1nc(Nc2ncc(C(=O)Nc3c(C)cccc3Cl)s2)cc(N2CCN(CCO)CC2)n1 [dasatinib]
Method in brief: as §1

[3] = compound: Cc1ncc(-c2ccnc(Nc3ccc(S(C)(=O)=O)cc3)n2)n1C(C)C
Method in brief: as §1

[4] = compound: Cn1cc(-c2ccc3c(c2)CCN3C(=O)Cc2cccc(C(F)(F)F)c2)c2c(N)ncnc21
Method in brief: as §1

[5] = compound: Cn1cc(-c2ccc3nnc(C(F)(F)c4ccc5ncccc5c4)n3n2)cn1
Method in brief: as §1

tipifarnib = compound: Cn1cncc1[C@@](N)(c1ccc(Cl)cc1)c1ccc2c(c1)c(-c1cccc(Cl)c1)cc(=O)n2C [tipifarnib]
Method in brief: as §1

mubritinib = compound: FC(F)(F)c1ccc(/C=C/c2nc(COc3ccc(CCCCn4ccnn4)cc3)co2)cc1 [mubritinib]
Method in brief: as §1

[6] = compound: NC(=O)Nc1cc(-c2cccc(F)c2)sc1C(=O)N[C@H]1CCCNC1
Method in brief: as §1

[7] = compound: NC(=O)c1cnc(N[C@@H]2CCCC[C@@H]2N)nc1Nc1cccc(-n2nccn2)c1
Method in brief: as §1

[8] = compound: NC1(c2ccc(-c3nc4ccn5c(=O)[nH]nc5c4cc3-c3ccccc3)cc2)CCC1
Method in brief: as §1

[9] = compound: NCC(=O)Nc1ccc(-n2nc(C(F)(F)F)cc2-c2ccc3c(ccc4ccccc43)c2)cc1
Method in brief: as §1

entinostat = compound: Nc1ccccc1NC(=O)c1ccc(CNC(=O)OCc2cccnc2)cc1 [entinostat]
Method in brief: as §1

vorinostat = compound: O=C(CCCCCCC(=O)Nc1ccccc1)NO [vorinostat]
Method in brief: as §1

citarinostat = compound: O=C(CCCCCCNC(=O)c1cnc(N(c2ccccc2)c2ccccc2Cl)nc1)NO [citarinostat]
Method in brief: as §1

silmitasertib = compound: O=C(O)c1ccc2c(c1)nc(Nc1cccc(Cl)c1)c1ccncc12 [silmitasertib]
Method in brief: as §1

[10] = compound: O=C1NC(=O)C(c2cnc3ccccn23)=C1c1cn2c3c(cc(F)cc13)CN(C(=O)N1CCCCC1)CC2
Method in brief: as §1

[11] = compound: c1cc(OCCN2CCCCC2)cc(-c2n[nH]c3ccc(-c4nnc[nH]4)cc23)c1
Method in brief: as §1

Chain of UniProt Q5VT25 (Q5VT25 whole entry, looked up): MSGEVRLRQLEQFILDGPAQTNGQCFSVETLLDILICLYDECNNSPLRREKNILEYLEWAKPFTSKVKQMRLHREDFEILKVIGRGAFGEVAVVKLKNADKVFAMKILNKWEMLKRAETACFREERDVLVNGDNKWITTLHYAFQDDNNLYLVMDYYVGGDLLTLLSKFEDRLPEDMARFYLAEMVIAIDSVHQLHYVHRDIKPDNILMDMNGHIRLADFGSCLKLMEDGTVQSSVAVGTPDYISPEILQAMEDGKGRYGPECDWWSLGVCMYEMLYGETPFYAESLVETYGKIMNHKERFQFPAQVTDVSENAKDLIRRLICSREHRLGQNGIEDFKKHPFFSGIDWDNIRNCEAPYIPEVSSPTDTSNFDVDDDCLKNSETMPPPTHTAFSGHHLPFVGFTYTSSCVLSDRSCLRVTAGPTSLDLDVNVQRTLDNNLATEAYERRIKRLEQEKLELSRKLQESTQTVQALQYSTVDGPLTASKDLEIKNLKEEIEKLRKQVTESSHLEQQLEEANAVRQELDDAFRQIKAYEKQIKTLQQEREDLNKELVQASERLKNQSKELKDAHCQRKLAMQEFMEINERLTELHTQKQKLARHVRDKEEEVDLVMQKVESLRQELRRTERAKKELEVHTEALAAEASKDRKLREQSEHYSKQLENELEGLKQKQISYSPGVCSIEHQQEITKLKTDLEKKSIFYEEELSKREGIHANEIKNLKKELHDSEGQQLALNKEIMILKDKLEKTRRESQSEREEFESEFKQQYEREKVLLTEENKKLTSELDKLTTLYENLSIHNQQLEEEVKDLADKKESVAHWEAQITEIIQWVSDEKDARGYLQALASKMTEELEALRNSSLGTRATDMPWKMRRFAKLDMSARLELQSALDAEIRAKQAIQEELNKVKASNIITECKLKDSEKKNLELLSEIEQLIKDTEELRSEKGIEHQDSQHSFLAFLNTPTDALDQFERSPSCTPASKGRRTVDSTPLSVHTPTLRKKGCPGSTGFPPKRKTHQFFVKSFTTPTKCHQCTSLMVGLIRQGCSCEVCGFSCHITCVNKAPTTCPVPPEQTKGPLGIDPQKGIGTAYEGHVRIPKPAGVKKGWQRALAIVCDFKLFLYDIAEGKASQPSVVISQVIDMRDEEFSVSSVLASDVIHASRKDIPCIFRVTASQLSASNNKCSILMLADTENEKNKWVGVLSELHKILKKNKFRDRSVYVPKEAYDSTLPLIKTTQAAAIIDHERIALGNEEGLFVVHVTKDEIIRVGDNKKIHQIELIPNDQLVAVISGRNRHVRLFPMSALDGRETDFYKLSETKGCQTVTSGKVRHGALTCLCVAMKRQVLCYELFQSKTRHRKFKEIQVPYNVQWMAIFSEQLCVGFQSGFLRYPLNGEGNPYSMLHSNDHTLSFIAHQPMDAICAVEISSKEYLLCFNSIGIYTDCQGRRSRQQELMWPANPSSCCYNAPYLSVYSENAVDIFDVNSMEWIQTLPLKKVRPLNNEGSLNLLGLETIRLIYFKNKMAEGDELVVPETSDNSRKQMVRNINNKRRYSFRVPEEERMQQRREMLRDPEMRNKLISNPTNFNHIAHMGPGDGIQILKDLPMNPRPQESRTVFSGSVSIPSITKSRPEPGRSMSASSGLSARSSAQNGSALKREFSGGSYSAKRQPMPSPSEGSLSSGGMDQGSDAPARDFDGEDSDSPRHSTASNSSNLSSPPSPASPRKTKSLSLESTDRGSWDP
Chain of UniProt Q9NYV4 (Q9NYV4 whole entry, looked up): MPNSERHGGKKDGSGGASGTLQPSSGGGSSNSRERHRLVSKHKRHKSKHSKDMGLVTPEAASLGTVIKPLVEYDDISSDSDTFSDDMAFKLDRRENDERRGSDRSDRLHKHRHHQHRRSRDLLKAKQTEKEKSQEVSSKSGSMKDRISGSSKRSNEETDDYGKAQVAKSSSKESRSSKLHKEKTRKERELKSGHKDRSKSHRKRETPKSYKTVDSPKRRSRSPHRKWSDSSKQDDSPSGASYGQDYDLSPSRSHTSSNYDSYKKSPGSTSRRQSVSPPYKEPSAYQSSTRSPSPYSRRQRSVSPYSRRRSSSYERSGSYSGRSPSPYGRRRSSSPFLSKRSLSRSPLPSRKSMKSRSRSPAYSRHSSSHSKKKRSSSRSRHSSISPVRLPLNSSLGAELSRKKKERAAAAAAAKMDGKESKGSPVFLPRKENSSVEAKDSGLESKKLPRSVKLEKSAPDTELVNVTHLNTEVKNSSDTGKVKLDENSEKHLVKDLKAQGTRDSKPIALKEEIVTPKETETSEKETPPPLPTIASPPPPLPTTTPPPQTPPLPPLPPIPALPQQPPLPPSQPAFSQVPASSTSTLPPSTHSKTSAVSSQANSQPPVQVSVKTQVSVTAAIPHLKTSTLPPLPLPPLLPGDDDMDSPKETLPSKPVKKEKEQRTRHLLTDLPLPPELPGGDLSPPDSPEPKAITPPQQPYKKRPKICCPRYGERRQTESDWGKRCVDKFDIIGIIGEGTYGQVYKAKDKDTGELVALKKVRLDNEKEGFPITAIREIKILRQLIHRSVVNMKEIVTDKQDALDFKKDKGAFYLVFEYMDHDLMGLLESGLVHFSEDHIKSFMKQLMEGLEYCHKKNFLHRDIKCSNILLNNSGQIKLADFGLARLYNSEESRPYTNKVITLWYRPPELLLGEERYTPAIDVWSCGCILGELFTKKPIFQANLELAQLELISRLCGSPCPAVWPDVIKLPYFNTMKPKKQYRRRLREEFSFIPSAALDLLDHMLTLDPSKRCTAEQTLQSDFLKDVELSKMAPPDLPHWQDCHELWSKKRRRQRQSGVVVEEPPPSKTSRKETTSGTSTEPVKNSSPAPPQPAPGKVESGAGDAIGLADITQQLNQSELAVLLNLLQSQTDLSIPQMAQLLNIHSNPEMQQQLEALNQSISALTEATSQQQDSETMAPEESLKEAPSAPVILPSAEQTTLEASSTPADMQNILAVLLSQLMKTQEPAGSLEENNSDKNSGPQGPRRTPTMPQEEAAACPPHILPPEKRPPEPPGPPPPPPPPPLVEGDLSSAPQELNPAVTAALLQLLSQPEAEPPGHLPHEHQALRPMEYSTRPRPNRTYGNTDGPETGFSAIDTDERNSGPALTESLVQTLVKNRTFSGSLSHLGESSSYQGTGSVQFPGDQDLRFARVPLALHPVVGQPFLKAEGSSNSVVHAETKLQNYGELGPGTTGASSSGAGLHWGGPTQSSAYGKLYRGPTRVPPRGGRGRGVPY
Chain of UniProt Q9HAW4 (Q9HAW4 whole entry, looked up): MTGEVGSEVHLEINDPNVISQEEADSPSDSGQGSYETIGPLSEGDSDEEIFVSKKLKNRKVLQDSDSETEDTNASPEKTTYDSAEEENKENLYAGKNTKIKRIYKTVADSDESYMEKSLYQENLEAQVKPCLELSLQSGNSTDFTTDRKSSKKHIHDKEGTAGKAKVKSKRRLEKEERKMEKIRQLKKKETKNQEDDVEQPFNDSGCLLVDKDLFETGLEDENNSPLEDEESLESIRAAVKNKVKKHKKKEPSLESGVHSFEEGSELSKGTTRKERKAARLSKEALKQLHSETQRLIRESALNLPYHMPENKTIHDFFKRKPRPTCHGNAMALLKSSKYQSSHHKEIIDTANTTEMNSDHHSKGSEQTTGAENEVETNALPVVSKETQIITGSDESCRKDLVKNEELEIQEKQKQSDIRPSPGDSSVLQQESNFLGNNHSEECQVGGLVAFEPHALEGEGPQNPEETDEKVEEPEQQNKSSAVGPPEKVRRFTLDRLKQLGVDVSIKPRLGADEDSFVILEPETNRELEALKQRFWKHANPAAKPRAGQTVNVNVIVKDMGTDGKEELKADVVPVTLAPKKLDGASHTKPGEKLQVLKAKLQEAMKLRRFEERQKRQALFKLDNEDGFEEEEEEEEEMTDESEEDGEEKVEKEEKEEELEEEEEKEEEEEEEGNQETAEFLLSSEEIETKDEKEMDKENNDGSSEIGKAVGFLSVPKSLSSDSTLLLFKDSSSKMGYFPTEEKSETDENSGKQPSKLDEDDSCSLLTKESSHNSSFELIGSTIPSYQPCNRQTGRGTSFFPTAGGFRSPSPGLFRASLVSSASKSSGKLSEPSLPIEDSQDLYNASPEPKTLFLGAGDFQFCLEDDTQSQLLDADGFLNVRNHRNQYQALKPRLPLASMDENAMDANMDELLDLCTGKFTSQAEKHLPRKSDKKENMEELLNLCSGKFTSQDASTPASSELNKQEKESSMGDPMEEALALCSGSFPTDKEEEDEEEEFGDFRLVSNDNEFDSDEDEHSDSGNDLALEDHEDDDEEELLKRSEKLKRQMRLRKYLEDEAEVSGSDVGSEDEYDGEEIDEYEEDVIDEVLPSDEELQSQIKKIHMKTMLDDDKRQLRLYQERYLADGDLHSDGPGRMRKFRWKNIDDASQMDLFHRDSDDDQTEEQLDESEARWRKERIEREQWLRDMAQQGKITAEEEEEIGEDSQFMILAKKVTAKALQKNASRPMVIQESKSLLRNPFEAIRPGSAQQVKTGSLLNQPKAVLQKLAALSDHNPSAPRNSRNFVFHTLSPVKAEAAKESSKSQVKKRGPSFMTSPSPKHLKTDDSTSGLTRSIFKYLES
Chain of UniProt Q13057 (Q13057 whole entry, looked up): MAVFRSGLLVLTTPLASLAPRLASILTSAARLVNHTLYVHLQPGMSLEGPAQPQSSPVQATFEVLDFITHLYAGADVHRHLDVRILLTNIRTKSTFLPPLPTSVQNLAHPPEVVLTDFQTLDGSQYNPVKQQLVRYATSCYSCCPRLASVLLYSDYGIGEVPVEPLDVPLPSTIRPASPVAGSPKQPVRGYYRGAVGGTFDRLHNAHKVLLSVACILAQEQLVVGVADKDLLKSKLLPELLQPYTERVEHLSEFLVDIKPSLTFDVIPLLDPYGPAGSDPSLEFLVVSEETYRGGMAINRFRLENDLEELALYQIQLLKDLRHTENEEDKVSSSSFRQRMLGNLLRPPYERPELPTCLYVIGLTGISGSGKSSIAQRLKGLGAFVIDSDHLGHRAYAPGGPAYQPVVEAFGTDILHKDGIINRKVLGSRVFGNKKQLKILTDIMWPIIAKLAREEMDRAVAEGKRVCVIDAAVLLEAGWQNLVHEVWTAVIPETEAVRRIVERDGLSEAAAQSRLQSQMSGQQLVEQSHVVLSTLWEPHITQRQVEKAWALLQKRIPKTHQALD

Target	log2 fold change (bafetinib)	log2 fold change [1]	log2 fold change (nilotinib)	log2 fold change [2]	log2 fold change (dasatinib)	log2 fold change [3]	log2 fold change [4]	log2 fold change [5]	log2 fold change (tipifarnib)	log2 fold change (mubritinib)	log2 fold change [6]	log2 fold change [7]	log2 fold change [8]	log2 fold change [9]	log2 fold change (entinostat)	log2 fold change (vorinostat)	log2 fold change (citarinostat)	log2 fold change (silmitasertib)	log2 fold change [10]	log2 fold change [11]
CKS1B (UniProt P61024)	-0.065	-0.06	0.14	-0.016	0	0.026	0.067	0.017	-0.043	0.056	-0.029	-0.03	-0.082	0.042	-0.02	0.025	0.009	0.063	-0.084	-0.067
CNN2 (UniProt Q99439)	-0.001	0.052	-0.075	-0.074	-0.14	0.006	0.011	0.044	-0.16	0.051	-0.029	-0.031	-0.104	-0.052	0.08	0.029	0.061	0.062	-0.062	-0.026
C16orf58 (UniProt Q96GQ5)	-0.112	0.052	-0.036	0.029	-0.046	-0.01	0.084	0.012	0.003	0.021	-0.047	-0.05	-0.111	-0.08	0.001	0.026	0.034	0.032	-0.027	-0.017
CD63 (UniProt P08962)	-0.069	-0.059	-0.023	0.074	0.021	0.002	-0.047	0.002	0.043	-0.003	-0.026	-0.001	-0.05	-0.035	-0.004	-0.066	0.026	0.02	0.051	-0.063
COASY isoform 2 (UniProt Q13057)	-0.009	0.089	-0.19	0.001	-0.132	0.005	0.037	-0.062	-0.102	-0.196	0	0.004	-0.138	-0.004	0.018	0.063	0.054	0.042	-0.004	-0.01
CDC42BPA isoform 6 (UniProt Q5VT25)	0.051	0.102	0.28	-0.682 (active)	-0.254	0.135	0.036	0.008	-0.185	0.037	-0.325	-0.334	-0.06	-0.003	0.012	0.051	0.115	0.11	-0.041	-0.203
CDK12 (UniProt Q9NYV4)	0.298	0.079	0.136	-0.631 (active)	0.23	-0.301	-0.484	-0.123	0.156	-0.043	-0.002	0.005	0.06	0.01	0.005	0.089	-0.051	-0.081	0.179	-0.242
CASP2 (UniProt P42575)	0.041	-0.035	-0.037	0.076	-0.165	0.114	0.105	-0.056	-0.118	0.006	-0.317	-0.047	-0.099	0.065	0.017	0.13	0.058	0.051	-0.008	-0.032
CLN8 (UniProt Q9UBY8)	-0.209	-0.662 (active)	0.051	-0.11	0.032	-0.083	0.258	0.266	0.003	-0.08	-0.062	-0.002	0.334	0	0.058	-0.061	0.064	0.075	–	-0.095
CLSPN (UniProt Q9HAW4)	-0.071	-0.035	0.018	-0.011	0.094	-0.123	-0.021	-0.03	0.045	0.053	-0.015	-0.009	-0.003	-0.013	-0.048	-0.028	0.026	0.053	-0.062	-0.086
CSTF3 (UniProt Q12996)	-0.004	0.044	-0.044	0.176	-0.021	0.158	-0.009	-0.01	0.009	0.019	0.011	-0.027	-0.046	-0.032	-0.032	-0.032	-0.021	0.029	0.027	0.012
CCAR2 isoform 2 (UniProt Q8N163)	0.007	0.01	-0.053	-0.023	-0.176	-0.157	-0.009	0.042	0.011	0.031	-0.056	-0.106	-0.013	-0.088	0.089	0.168	0.033	-0.039	-0.151	0.033
CDKN1B (UniProt P46527)	-0.001	-0.05	0.013	-0.097	0.004	0.149	0.108	0.04	0.009	0.114	-0.154	0.178	0.017	-0.177	0.046	-0.01	–	-0.072	-0.01	–

Source: the supplement of paper PMC10849652
